Results: PubChem BioAssay (NCATS)
Results filed as inconclusive are left out. The source made the active and inactive calls. Calls follow the shape of the dose curve; as a rule, active = well fitted curve in the direction sought with a large enough effect; inconclusive = small, poorly fitted or top-dose-only effect, or another doubt; inactive = no such curve, though single readings can be large; an effect the other way counts as inactive or inconclusive.

Assays:
[1] = P-glycoprotein substrates identified in KB-3-1 adenocarcinoma cell line, qHTS therapeutic library screen (AID 1346986); details: KB-3-1 parental cells viability, CellTiter-Glo, 72 h; series mostly up to 44.5 µM; also: nearly all actives have a fitted effect of over 60% in size
Outline: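 72 h cell-killing screen, 500 cells/well, CellTiter-Glo luminescence. Paired lines KB-3-1/KB-8-5-11; P-gp dependence checked by tariquidar co-treatment and HEK-293 MDR-19 versus empty-vector cells.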

[2] = P-glycoprotein substrates identified in KB-8-5-11 adenocarcinoma cell line, qHTS therapeutic library screen (AID 1346987); details: KB-8-5-11 (P-gp overexpressing) viability, CellTiter-Glo, 72 h; series mostly up to 44.5 µM; also: nearly all actives have a fitted effect of over 65% in size; as to activity change, negative = cytotoxicity: % is scaled to controls: 0 for no effect and ±100 for the full control effect
Outline: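 Compounds are pinned in dose-response onto KB-8-5-11 cells (500 cells/well, colchicine-free medium) and left 72 h at 37 degree C. CellTiter-Glo luminescence then yields AC50 values.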

[3] = tested on: Zika virus NS2B-NS3 protease (unlinked complex); assay: Primary screen GU Rhodamine qHTS for Zika virus inhibitors: Unlinked NS2B-NS3 protease assay (AID 1347159); details: Recombinant ZIKV NS2B-NS3 protease, Rhodamine110 substrate fluorescence; series mostly up to 107 µM; also: % is scaled to controls: 0 for no effect and ±100 for the full control effect; nearly all actives have a fitted effect of over 60% in size
Outline: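 Buffer 10 mM Tris-HCl pH 8.0, 0.01% Tween 20. Unlinked protease 25 nM; compound preincubation 15 min, RT, protected from light. Substrate Rhod110, 1.5 microM; ~15% conversion in 15 min.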

[4] = tested on: Zika virus NS2B-NS3 protease (linked construct); assay: Primary screen NINDS Rhodamine qHTS for Zika virus inhibitors (AID 1347160); details: purified NS2B-NS3 protease, Rhodamine110 substrate fluorescence; series mostly up to 33.1 µM; also: % is scaled to controls: 0 for no effect and ±100 for the full control effect; nearly all actives have a fitted effect of over 55% in size
Outline: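 Aprotinin served as in-plate control. Conditions: 25 nM linked NS2B-NS3, pH 8.0 Tris buffer, titrated compounds, 15 min preincubation and 15 min reaction with 1.5 microM Rhod110 substrate at room temperature.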

CC(=O)O[C@H]1C[C@@H](O)C(C)(C)C2C[C@@H](OC(C)=O)[C@@]3(C)C4=CCC(C(CO)CC(O)C5OC5(C)C)[C@]4(C)CCC3[C@]21C (some centres not stated)
inactive: Potency [1] | Potency [2] | Potency [3] | Potency [4]

COc1cc(/C=C/C(=O)O[C@H]2C[C@@H]3C(C(=O)O)=CO[C@@H](O[C@@H]4O[C@H](CO)[C@@H](O)[C@H](O)[C@H]4O)[C@@H]3[C@H]2C)ccc1O
inactive: Potency [1] | Potency [2] | Potency [3] | Potency [4]

CCC12CCCN3CCc4c(n(c5ccccc45)C(O)C1)C32 (configuration not stated)
inactive: Potency [1] | Potency [2] | Potency [3] | Potency [4]

COc1cccc(OC)c1-c1ccc(C[C@H](NC(=O)c2c(Cl)cccc2Cl)C(=O)O)cc1
inactive: Potency [1] | Potency [2] | Potency [3] | Potency [4]

COc1cc(C)c(C(=O)O[C@@H]2[C@H](O)[C@@H](CO)O[C@H]2n2ccc(=O)[nH]c2=O)c(OC)c1
inactive: Potency [1] | Potency [2] | Potency [3] | Potency [4]

CCCN(CCN1CCN(c2ccccc2OC)CC1)C1CCc2ncsc2C1 (configuration not stated)
inactive: Potency [1] | Potency [2] | Potency [3] | Potency [4]

C=C(CCO[C@@H]1O[C@H](CO)[C@@H](O)[C@H](O)[C@H]1O)C(=O)O
inactive: Potency [1] | Potency [2] | Potency [3] | Potency [4]

C[C@@H]1O[C@@H](O[C@@H]2[C@@H](O)[C@H](O[C@H]3[C@H](O[C@H]4CC[C@@]5(C)C(CC[C@]6(C)C5CC=C5[C@@H]7CC(C)(C)CC[C@]7(C(=O)O[C@@H]7O[C@H](CO)[C@@H](O)[C@H](O)[C@H]7O)CC[C@]56C)C4(C)C)O[C@H](C(=O)O)[C@@H](O)[C@@H]3O)OC[C@H]2O)[C@H](O)[C@H](O)[C@H]1O (some centres not stated)
inactive: outcome [1] inactive [at 9.29 µM] | activity change, negative = cytotoxicity [2] 6.37% [at 9.29 µM] | Potency [3] | Potency [4]
